A selection: hits, their analogues and other compounds. The true share with any hit is near 28%.
Pyk2 oligo antag = antagonists of Pyk2 self-association, primary screen, Q293 cells, FERM NanoBiT luminescence, HTS. Protein-tyrosine kinase 2-beta (Homo sapiens), Q14289. stronger effect = lower value. z-score (the deposit names both 25 µM and 10 µM). 99,000 tested, 0.83% active;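 active means Z-score of -3 or lower, scaled per plate to the spread of control and sample wells; inactive means z-score above -3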;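 further: negative z-score means lost luminescence so less FERM oligomerization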
CYP2C19 inh = blockers of cytochrome P450 2C19 activity – biochemical, luminescence, ADME assay, primary screen. P33261. CYP2C19 Supersomes, luciferin-H EGE luminescence, 30 min. inhibition, % at 5 µM. 96,000 tested, 21% active. AID 778, 2007;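 active means CYP2C19 inhibition above a set limit at 5 µM in the primary screen, cut at about 50% in these data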;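 further: plate controls were negative control wells for no effect and 2.5 mM tranylcypromine positive control for full effect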
Target sequence (P33261 whole entry, looked up): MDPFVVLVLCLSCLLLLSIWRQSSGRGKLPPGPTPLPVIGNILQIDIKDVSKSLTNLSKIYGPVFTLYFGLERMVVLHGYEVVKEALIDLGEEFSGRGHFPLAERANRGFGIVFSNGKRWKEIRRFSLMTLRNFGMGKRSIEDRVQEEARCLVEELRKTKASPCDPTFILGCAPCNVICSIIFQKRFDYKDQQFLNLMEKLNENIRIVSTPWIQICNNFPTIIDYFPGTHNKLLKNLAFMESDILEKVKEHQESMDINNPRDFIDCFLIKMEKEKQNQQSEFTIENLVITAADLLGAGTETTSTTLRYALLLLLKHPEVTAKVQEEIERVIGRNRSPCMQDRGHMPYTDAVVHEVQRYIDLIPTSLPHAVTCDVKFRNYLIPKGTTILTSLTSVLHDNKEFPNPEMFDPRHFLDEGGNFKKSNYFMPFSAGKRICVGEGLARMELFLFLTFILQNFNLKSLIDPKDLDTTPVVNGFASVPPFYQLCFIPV
CYP2C9 inhib = blockers of cytochrome P450 2C9 activity – biochemical, luminescence, ADME assay, primary screen | P11712 | CYP2C9 Supersomes, luciferin-H conversion | inhibition, % at 5 µM | 96,000 tested, 20% active;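 active means blocking of liver enzyme CYP2C9 beyond about 50% at 5 µM, limit read from the data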
CYP2C9 activ = human CYP2C9 activators, primary screen, biochemical, luminescence; recombinant CYP2C9, luciferin-H conversion; stronger effect = higher value; factor 1 = untreated enzyme, 0 = blocked; activation factor at 5 µM; Cytochrome P450 2C9 (Homo sapiens), P11712; 96,000 tested, 1.4% active;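 active means activation factor of 2 or more for CYP2C9 at a 5 µM dose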;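 further: 0 = sulfaphenazole-blocked wells and 1 = vehicle-only wells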
CYP2C19 activ = human CYP2C19 activators, primary screen, biochemical, luminescence. recombinant CYP2C19, luciferin-H EGE luminescence; stronger effect = higher value; 0 = fully inhibited enzyme, 1 = untreated enzyme. activation factor at 5 µM. 96,000 tested, under 10 active;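 active means activation factor of at least 2 at 5 µM in the primary screen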;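 further: 0 = wells with 2.5 mM tranylcypromine and 1 = vehicle-only wells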
An asterisk follows results filed as active; . = no result shown.

SMILES	Pyk2 oligo antag	CYP2C19 inh	CYP2C9 inhib	CYP2C9 activ	CYP2C19 activ
O=c1oc2c(CN3CCCCC3)c(O)ccc2cc1-c1nc2ccccc2[nH]1	0.32	54*	52*	0.5	0.5
Cc1occc1-c1nnc(SCC(=O)c2ccc(F)cc2)n1Cc1ccco1	0.76	16	60*	0.4	0.8
COc1ccc(N2CCN(CCNC(=O)C3CCN(S(=O)(=O)c4cccs4)CC3)CC2)cc1	1.8	8	12	0.9	0.9
CCOC(=O)C1=C(SCC(=O)Nc2ccccc2)NC(=O)C(C#N)C12CCCCC2 (stereo not drawn)	-1.9	93*	85*	0.2	0.1
COc1ccccc1N1CCN(C(=O)c2ccc(Br)s2)CC1	-0.05	99*	89*	0.1	0
O=C(Nc1ccc(NC(=O)c2ccco2)cc1)c1cnccn1	1.3	27	-10	1.1	0.7
CC(O)Cc1nsc(NC(=O)c2ccc(Br)o2)n1 (stereo not drawn)	-0.11	-5	-8	1.1	1.1
Cc1cc2nnc(SCC(=O)NCc3cccs3)n2c2ccccc12	0.01	49	-221	3.2*	0.5
CCSc1nc(C2CC2)cc(-c2cccs2)c1C#N	-1.1	68*	41	0.6	0.3
Cc1ncc(CSc2nc3ccccc3[nH]2)c(N)n1	0.73	-6	-10	1.1	1.1
CS(=O)(=O)N(CC(=O)N1CCN(c2cccc(Cl)c2)CC1)c1cccc(F)c1	0.71	-5	-1	1	1
CCS(=O)(=O)c1ccc(NC(=O)c2ccccc2Cl)c(O)c1	0.35	4	53*	0.5	1
O=C(CSc1nnc2ccccn12)c1ccc2c(c1)OCCO2	-0.84	82*	6	0.9	0.2
COc1ccc(/C=N/n2c(SC)nnc2-c2ccccc2)c(OC)c1OC	-2.1	79*	67*	0.3	0.2
O=C(c1cccs1)N1CCCC1	1.2	.	.	.	.
Cc1nn(Cc2ccccc2)c(Cl)c1C(=O)NC(C)(C)C	0.15	.	.	.	.
CCCn1nc(NC(=O)C2CCCO2)c2cc3cc(C)ccc3nc21 (stereo not drawn)	-0.86	2	28	0.7	1
COc1ccc(-c2cc(C(=O)OC3CCOC3=O)c3ccccc3n2)cc1OC (stereo not drawn)	0.99	55*	77*	0.2	0.4
CCOC(=O)C1CCCN(C(=O)c2cnn3c(C(F)F)cc(-c4ccc(C)cc4)nc23)C1 (stereo not drawn)	-0.96	28	73*	0.3	0.7
COc1ccc(N2CCN(C(=O)C(OC(C)=O)c3ccccc3)CC2)cc1 (stereo not drawn)	-0.41	-4	-11	1.1	1
Nc1cccc(C(=O)Nc2ccco2)c1	0.46	98*	79*	0.2	0
CCOC(=O)c1cccc(NC(=O)CCS(=O)(=O)c2cccc3nsnc23)c1	-0.03	77*	72*	0.3	0.2
COc1cc2c(cc1OC)C1=NC(=O)CN1C(SCc1ccc(C)cc1)=N2	0.92	-4	0	1	1
COc1ccc2c(C)c(C(=O)NCC(C)O)oc2c1OC (stereo not drawn)	1.5	5	4	1	0.9
Cc1ccccc1CN1CCN(Cc2ccccc2C(F)(F)F)CC1	-0.3	91*	31	0.7	0.1
SMILES	Pyk2 oligo antag	CYP2C19 inh	CYP2C9 inhib	CYP2C9 activ	CYP2C19 activ
CC(=O)c1cccc(NC(=O)C2CCN(S(C)(=O)=O)CC2)c1	0.44	15	-5	1	0.8
CCn1c(COc2ccc(C)cc2)nnc1SCC(=O)C(C)(C)C	1.4	50	51*	0.5	0.5
CCOC(=O)C1CCN(C(=O)c2ccc(OC)cc2OC)CC1	-0.08	13	-25	1.2	0.9
O=C(CSc1nnc(-c2cccs2)n1Cc1ccco1)Nc1ccc2c(c1)OCO2	-1.5	33	63*	0.4	0.7
O=C(Nn1nnnc1Nc1ccccc1)C12CC3CC(CC(C3)C1)C2	-0.44	71*	33	0.7	0.3
O=C(COC(=O)c1cnccn1)c1ccc2c(c1)CCCC2	0.17	0	-28	1.3	1
COC(=O)CN(Cc1ccccc1)S(=O)(=O)c1ccc(OC)c(OC)c1	-0.75	57*	-7	1.1	0.4
O=C(O)c1ccc2c(c1)-c1nc3ccccc3n1C2=O	1.1	-2	9	0.9	1
CO/N=C(/CNC(=O)c1ccccc1Cl)c1ccc(Cl)cc1	0.92	91*	47	0.5	0.1
Cc1cc(Nc2ccccc2)nn1C(=O)c1ccc(Cl)cc1	.	-10	55*	0.5	1.1
O=C1CC(c2ccc(F)cc2)CC(O)=C1C=NCCN1CCN(C(=O)Nc2ccccc2)CC1 (stereo not drawn)	0.89	77*	54*	0.5	0.2
CCCn1nc(C(=O)N2CCc3ccccc3C2)c2ccccc2c1=O	0.15	33	38	0.6	0.7
Cc1ccc(C(C(=O)NC(C)(C)C)N(Cc2ccco2)C(=O)Cn2nnc(-c3cccs3)n2)cc1 (stereo not drawn)	-1.4	.	.	.	.
CC1=NNC(=O)C1CCC(=O)N/N=C\c1ccccc1[N+](=O)[O-] (stereo not drawn)	0.7	10	1	1	0.9
O=C(Nc1ncn[nH]1)c1ccc(Cl)c(S(=O)(=O)N2CCCCCC2)c1	0.41	1	2	1	1
Cc1csc(NC(=O)c2sc3nc(-c4cccs4)ccc3c2N)n1	.	59*	81*	0.2	0.4
Cc1ccc(N2CCN(c3ccc(C)cc3)C2c2ccncc2)cc1	-0.19	88*	71*	0.3	0.1
Cc1noc(C)c1CSCC(=O)OCc1nc2ccccc2c(=O)n1CC#N	0.13	48	65*	0.3	0.5
Cc1cccc(C2CC(c3ccc(Br)cc3)Nc3nc(N)nn32)c1 (stereo not drawn)	.	77*	48	0.5	0.2
Cn1c(=O)c(=O)n(C)c2cc(S(=O)(=O)N3CCN(C4CCCCC4)CC3)ccc21	.	-11	-149	2.5*	1.1
COC(=O)C1=C(C)N(C)C(=O)NC1c1cc(Cl)cc(Cl)c1OC (stereo not drawn)	-1.9	40	31	0.7	0.6
Cc1cc(C)nc(NN2C(=O)/C(=C/c3ccccc3)SC2=S)n1	-1.8	5	24	0.8	1
CC1(C)CC(=O)C(C(=S)Nc2ccccc2)=C(NCCN2CCOCC2)C1	-0.62	12	1	1	0.9
CC1=CC(C)C2C(=O)N(O)C(=O)C2C1 (stereo not drawn)	0.41	3	5	1	1
FC(F)(F)c1nnc2c(Sc3ccccc3)nc3ccc(Cl)cc3n12	0.68	50*	26	0.7	0.5

Source: PubChem (Sanford-Burnham Center for Chemical Genomics)
